Screens: PubChem, several laboratories
Compounds with a hit are over-represented: about 3.6% of the library has one in this group of screens.
Mdm2-MdmX inh = inhibitors of human Mdm2-MdmX association, primary screen, cell-based, luminescence, split luciferase, SaOS-2, uHTS | SaOS-2 split-luciferase Mdm2/MdmX complementation | inhibition, % at 8 µM | 330,000 compounds, 3% hits;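 active means inhibition of at least 50% at 8 µM in the primary screen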
Target sequence (O15151 whole entry, looked up): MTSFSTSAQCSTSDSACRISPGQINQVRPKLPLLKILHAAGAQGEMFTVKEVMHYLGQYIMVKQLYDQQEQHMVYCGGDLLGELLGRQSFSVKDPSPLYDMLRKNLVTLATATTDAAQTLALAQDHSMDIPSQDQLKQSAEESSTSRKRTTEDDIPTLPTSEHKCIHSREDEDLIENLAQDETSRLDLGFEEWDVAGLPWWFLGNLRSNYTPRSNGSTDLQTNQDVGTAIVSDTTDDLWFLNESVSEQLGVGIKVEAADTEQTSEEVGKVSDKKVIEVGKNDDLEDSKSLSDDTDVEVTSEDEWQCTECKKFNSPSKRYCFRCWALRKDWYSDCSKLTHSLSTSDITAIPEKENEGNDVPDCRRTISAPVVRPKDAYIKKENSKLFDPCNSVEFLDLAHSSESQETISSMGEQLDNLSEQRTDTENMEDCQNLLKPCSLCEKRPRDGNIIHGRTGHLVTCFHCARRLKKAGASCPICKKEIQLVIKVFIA
Target sequence (Q00987 whole entry, looked up): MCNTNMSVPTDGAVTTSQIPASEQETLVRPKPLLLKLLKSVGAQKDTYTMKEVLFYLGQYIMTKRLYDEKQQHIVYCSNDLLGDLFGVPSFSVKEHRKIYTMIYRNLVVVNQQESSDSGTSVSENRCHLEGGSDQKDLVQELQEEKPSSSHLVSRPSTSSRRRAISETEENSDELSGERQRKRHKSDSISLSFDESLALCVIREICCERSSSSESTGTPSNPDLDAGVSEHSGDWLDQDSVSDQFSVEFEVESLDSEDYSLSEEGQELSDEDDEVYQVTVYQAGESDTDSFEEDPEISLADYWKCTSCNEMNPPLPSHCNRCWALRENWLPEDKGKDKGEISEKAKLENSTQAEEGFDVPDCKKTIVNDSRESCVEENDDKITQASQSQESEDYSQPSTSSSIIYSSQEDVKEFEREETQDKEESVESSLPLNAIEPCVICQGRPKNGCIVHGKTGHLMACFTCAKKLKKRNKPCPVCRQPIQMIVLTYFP
LGR2 antag = inhibitors of bursicon-induced LGR2 CRE-luciferase signal, primary screen, cell-based, HEK293, CRE-luciferase reporter, bursicon stimulation. Drosophila bursicon receptor LGR2 (rickets). 380,000 compounds, 0.35% hits. bursicon-stimulated, 4 h. AID 720647, 2013. inhibition, % at 9.99 µM;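 active means drop in luminescence signal, shown as inhibition above about 50% in the replicate tests, limit read from the data, passing the limit was not always enough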;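 further: agonist challenge used bursicon conditioned medium at about half maximal strength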
Peg3 promoter = Peg3 promoter-driven luciferase inhibitors, primary screen, cell-based, HeLa, luciferase luminescence; inhibition, % at 20 µM; AID 588405, 2011; HeLa PEG-Prom luciferase reporter, overnight; 360,000 compounds, 1.7% hits;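 active means inhibition of at least 50% at 20 µM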
KKLEB tox = cytotoxicity in KKLEB CF airway cells, primary screen, cytotoxicity control for CF NF-kB inhibitor project, cell-based, uHTS, fluorescence assay plates. activity change (cytotoxicity), % at 5 µM. KKLEB CF airway cells viability, ATPlite luminescence, overnight; active compounds read low; cells stimulated with P. aeruginosa culture filtrate. 360,000 compounds, 0.36% hits. AID 602141, 2011;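 active means corrected activity change at or below -50% at 5 µM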
CF NFkB inh = inhibitors of PAF-induced NF-kB signaling, primary screen, cell-based, GFP fluorescence, uHTS. KKLEB NF-kB-GFP reporter, GFP fluorescence overnight. inhibition, % at 5 µM. 360,000 compounds, 0.86% hits;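 active means at least 50% inhibition at 5 µM, scaled per plate between neutral and stimulator controls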;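 further: PAF is a Pseudomonas aeruginosa culture filtrate used as stimulus; plate controls were PAF-stimulated DMSO wells for no effect and unstimulated DMSO wells for full effect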
HSP90 inh = HSP90 inhibitors, primary screen, cell lysate, luminescence; Heat shock protein HSP 90 (rabbit reticulocyte lysate; luciferase refolding); Rabbit reticulocyte lysate, luciferase refolding luminescence, 3 h; inhibition, % at 5.6 µM; 290,000 compounds, 0.91% hits;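 active means inhibition above the screen-wide mean plus 3 SD, computed separately per campaign, cut at about 16% in these data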;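 further: 0% = DMSO wells and 100% = 60 µM geldanamycin wells; inhibitors lower the luminescence because luciferase stays unfolded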
Mdm2 MdmX conf = Mdm2-MdmX complex disruptors, retested hits, confirmation, luminescence, single concentration | shares compounds with Mdm2-MdmX inh | Mdm2-MdmX binding, luminescent assay | inhibition, % at 8 µM | 10,000 compounds, 55% hits | AID 489028, 2010; in the data active means inhibition above about 40%
Full FLuc ctr = full-length luciferase signal inhibition, confirmation, counter-screen for Mdm2/MdmX interaction inhibitor project, cell-based, single concentration, SaOS-2 | shares compounds with Mdm2-MdmX inh | SaOS-2 full-length luciferase counterscreen, luminescence | inhibition, % at 8 µM | 6,200 compounds, 77% hits | AID 504607, 2011;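 active means mean inhibition at 8 µM reaching about 37%, which flags the compound as non-specific, limit read from the data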;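 further: p53-null SaOS-2 cells with luciferase driven by a doxycycline-inducible promoter; compound on cells about two nights before reading with doxycycline added after day one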
* hit, by the source's call; nt = no result given.

SMILES | Mdm2-MdmX inh | LGR2 antag | Peg3 promoter | KKLEB tox | CF NFkB inh | HSP90 inh | Mdm2 MdmX conf | Full FLuc ctr
C[C@H]1CN([C@@H](C)CO)C(=O)c2cc(NC(=O)CCC(F)(F)F)ccc2O[C@@H]1CN(C)CC1CC1 | nt | -4.1 | nt | nt | nt | nt | nt | nt
COc1ccccc1NC(=O)c1ccc(CS(=O)(=O)c2ccc(C)cc2)cc1 | 30.2 | -2.8 | 27.8 | -13.7 | 6.3 | 0.8 | nt | nt
CN(c1ccccc1)S(=O)(=O)c1ccc(NC(=O)c2nc(S(C)(=O)=O)ncc2Cl)cc1 | 98.5* | 9.8 | 110.6* | -28.8 | 107.8* | 0.0 | 99.8* | 50.9*
C[C@H]1CN([C@@H](C)CO)C(=O)Cc2cc(NC(=O)CCCCCC(=O)Nc3ccccc3N)ccc2O[C@@H]1CN(C)Cc1ccccc1 | nt | 8.7 | nt | nt | nt | nt | nt | nt
CCOCCCNC(=O)c1cc2c(-c3ccc(Cl)cc3)nn(C)c2s1 | 19.1 | -19.3 | 11.3 | -14.6 | -35.7 | -3.0 | nt | nt
CCCCOC(=O)c1ccc(Nc2ncnc3nc[nH]c23)cc1 | 13.0 | -29.0 | -200.2 | -15.6 | 26.7 | -5.5 | nt | nt
O=C(NCC[C@@H]1CC[C@@H](NS(=O)(=O)c2ccc(Oc3ccccc3)cc2)[C@@H](CO)O1)C1CC1 | nt | -15.3 | nt | nt | nt | nt | nt | nt
CNC[C@H]1OCCCC[C@@H](C)Oc2ccc(NC(=O)CCCN(C)C)cc2C(=O)N([C@H](C)CO)C[C@@H]1C | nt | 2.0 | nt | nt | nt | nt | nt | nt
Nc1c(S(=O)(=O)c2ccccc2)c2nc3ccccc3nc2n1/N=C/c1cccc(O)c1 | 67.1* | nt | 87.0* | 20.7 | -13.8 | 5.2 | 15.4 | nt
CO[C@H]1CN(C)C(=O)c2ccc(NS(C)(=O)=O)cc2OC[C@H](C)N(Cc2cccnc2)C[C@@H]1C | nt | 0.8 | nt | nt | nt | nt | nt | nt
CC(C)c1ccc(O)c(=O)cc1 | nt | 0.0 | 12.4 | 4.9 | 3.9 | nt | nt | nt
COC(=O)[C@@H]1[C@@H](C#N)C2(c3ccccc3-c3ccccc32)N(c2ccc(Cl)cc2)N1C#N | 59.8* | nt | 109.8* | -6.7 | 10.2 | 1.6 | 50.2* | 32.8
Cc1ccc(S(=O)(=O)c2ncccc2[N+](=O)[O-])cc1 | 89.8* | 39.8 | 101.8* | -64.6* | 102.1* | 13.9 | 76.7* | 52.3*
C[C@H](CO)N1C[C@H](C)[C@@H](CN(C)S(=O)(=O)c2ccc(F)cc2)Oc2ccc(NS(=O)(=O)c3cn(C)cn3)cc2C1=O | nt | 4.7 | nt | nt | nt | nt | nt | nt
O=C(/C=C/c1cccc(C(F)(F)F)c1)Nc1cccc(C(F)(F)F)c1 | 90.8* | 11.1 | 17.3 | 1.6 | 41.6 | -1.9 | 31.2 | 57.2*
CC(NC(=O)c1ccc(CS(C)(=O)=O)cc1)c1ccc(-c2ccccc2)cc1 (stereo not drawn) | 52.2* | -6.4 | 7.9 | -0.1 | -11.8 | -3.2 | -1.6 | nt
COc1ccc2nc(C)cc(SCC(=O)N/N=C/c3ccc(O)cc3O)c2c1 | 55.0* | 14.2 | 33.8 | -14.2 | 11.8 | 0.5 | 78.8* | 36.6*
COc1ccc(S(=O)(=O)Nc2ccc3c(c2)C(=O)N([C@H](C)CO)C[C@H](C)[C@@H](CN(C)S(=O)(=O)c2ccc(OC)cc2)OCCCC[C@H](C)O3)cc1 | nt | 5.3 | nt | nt | nt | nt | nt | nt
O=C(CCN1C(=O)/C(=C\c2ccccc2F)SC1=S)Nc1ccc(C(=O)O)c(O)c1 | 5.1 | -2.5 | 4.2 | 1.2 | -31.1 | -1.8 | nt | nt
Cc1cc(/C=C2\SC(=Nc3ccc(F)cc3)NC2=O)c(C)n1-c1ccc(S(N)(=O)=O)cc1 | 61.5* | nt | 8.9 | 0.9 | 23.2 | -0.1 | 46.8* | 59.1*
Cc1ccc(C)c(NC(=O)/C(C#N)=C/c2cn(CC(=O)NCc3ccco3)c3ccccc23)c1 | 91.6* | 9.9 | 51.1* | -45.1 | 28.2 | 5.0 | 77.8* | 89.2*
CCSc1nnc(NC(=O)NC(CC)(C(F)(F)F)C(F)(F)F)s1 | 90.0* | nt | 44.2 | -4.4 | 3.6 | -1.4 | 36.0 | 64.1*
O=C(c1ccccc1)N1C[C@H]2[C@@H](c3ccccc31)[C@H](CO)N2C(=O)Nc1ccccc1Cl | nt | -4.3 | nt | nt | nt | nt | nt | nt
COc1ccc(C#Cc2cnc3c(c2)C(=O)N([C@@H](C)CO)C[C@@H](C)[C@@H](CN(C)C(=O)CN(C)C)O3)cc1 | nt | 9.7 | nt | nt | nt | nt | nt | nt
COc1nc(Nc2nc3ccccc3c(=O)[nH]2)nc2ccc(C)cc12 | 65.5* | 52.4* | 98.1* | -0.5 | 47.6 | 4.3 | 42.8* | 75.8*
SMILES | Mdm2-MdmX inh | LGR2 antag | Peg3 promoter | KKLEB tox | CF NFkB inh | HSP90 inh | Mdm2 MdmX conf | Full FLuc ctr
Cc1ccc(NC(=O)Cn2nnc(C(=O)NCCc3ccccc3)c2N)c(C)c1 | 60.9* | nt | 20.4 | -32.4 | 22.0 | -3.3 | 9.8 | nt
S=C(NCCN(C1CCCCC1)C1CCCC1)Nc1cccc(Cl)c1 | 62.2* | 4.5 | -12.2 | -16.1 | 1.2 | -0.4 | 37.4 | 63.5*
COc1ccccc1Nc1nc(NCCCN(C)C)nc(N)c1[N+](=O)[O-] | 38.4 | 2.6 | 11.4 | -14.1 | -41.1 | 6.0 | nt | nt
C=CCNC(=S)N/N=C/c1cn(-c2ccccc2)nc1-c1ccc(OC)cc1 | 50.7* | nt | -14.3 | -52.8* | 53.2* | -5.2 | 15.9 | nt
CNC[C@@H]1Oc2ccc(NS(=O)(=O)c3ccc(OC)cc3)cc2CC(=O)N([C@H](C)CO)C[C@H]1C | nt | -16.7 | nt | nt | nt | nt | nt | nt
Cc1ccc(C(=O)N/N=C(/CC(=O)c2cccs2)C(F)(F)F)cc1 | 3.3 | -15.1 | -2.7 | -0.8 | 38.0 | -1.5 | nt | nt
O=C(C[C@H]1C=C[C@@H](NC(=O)CC2CC2)[C@@H](CO)O1)NCc1ccc(Cl)cc1 | nt | 4.8 | nt | nt | nt | nt | nt | nt
O=C(Nc1ccc2c(c1)[C@H]1C[C@H](CC(=O)N3CCCCC3)O[C@@H](CO)[C@H]1O2)C1CCC1 | nt | -2.0 | nt | nt | nt | nt | nt | nt
Cc1ccccc1[C@@]1(C)ON(c2ccccc2C(F)(F)F)C1=O | 80.6* | 13.6 | 79.2* | 5.3 | 49.1 | nt | 34.0 | nt
CCC(C)(C)c1ccc(OCCCC[n+]2cccc(C)c2C)c(C(C)(C)CC)c1 | 100.2* | nt | 106.7* | -31.6 | 46.6 | 7.8 | 98.5* | 53.0*
COc1ccc(NC(=O)N(C)C[C@H]2Oc3ccc(NS(C)(=O)=O)cc3C(=O)N([C@@H](C)CO)C[C@H]2C)cc1 | nt | 3.6 | nt | nt | nt | nt | nt | nt
CCC(=O)N1C[C@@H](C)[C@@H](OC)CN(C)C(=O)c2cc(NC(=O)CC(F)(F)F)ccc2OC[C@H]1C | nt | -10.6 | nt | nt | nt | nt | nt | nt
